For 50 molecules, Percent Effect results are on record in ChEMBL document CHEMBL3988442, “University of Dundee, Small-Polar-MMV Screening Library” (2021).

Experiment [1] concerns the target T1, Aspartate--tRNA(Asp/Asn) ligase (Mycobacterium tuberculosis (strain ATCC 25618 / H37Rv)) (UniProt P9WFW3). Also: in the data most compounds retested in dose-response had high values.
T1 sequence (whole entry): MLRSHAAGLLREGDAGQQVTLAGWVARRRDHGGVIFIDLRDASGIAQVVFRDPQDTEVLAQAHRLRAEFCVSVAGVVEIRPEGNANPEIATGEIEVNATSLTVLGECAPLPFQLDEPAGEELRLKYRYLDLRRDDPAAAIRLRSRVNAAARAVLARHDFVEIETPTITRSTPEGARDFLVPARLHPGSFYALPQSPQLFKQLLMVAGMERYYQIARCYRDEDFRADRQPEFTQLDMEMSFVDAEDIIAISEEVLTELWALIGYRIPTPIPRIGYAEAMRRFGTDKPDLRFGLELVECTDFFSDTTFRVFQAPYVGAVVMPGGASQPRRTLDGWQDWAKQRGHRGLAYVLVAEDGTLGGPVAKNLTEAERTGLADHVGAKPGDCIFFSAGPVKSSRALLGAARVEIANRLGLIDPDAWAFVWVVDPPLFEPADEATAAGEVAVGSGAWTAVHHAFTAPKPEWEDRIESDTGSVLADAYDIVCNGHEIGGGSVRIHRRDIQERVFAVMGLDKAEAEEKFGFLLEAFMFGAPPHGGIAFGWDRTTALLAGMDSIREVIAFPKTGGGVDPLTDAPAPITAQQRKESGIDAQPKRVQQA
Briefly: Assay for Asp RNA synthetase-1 from Mycobacterium tuberculosis. The format is functional. On the set-up: scale not given: direction of the effect not stated beside the values. To be noted: 30 µM.

The target in experiment [2] is Shiga toxin 2 (Escherichia coli O157:H7) (UniProt P09385+P09386). Briefly: E. coli 0.157:H7 Shiga Toxin SOP - stx2 screening assay. It is filed as functional. Also noted: scale not given: direction of the effect not stated beside the values. The note with it: 30 µM.

`N#Cc1ccccc1OCCN1CCC(N2CCNC2=O)CC1`: the Percent Effect in experiment [1] is -0.816%; in experiment [2] it was -50.9%.

As to `CC(C)c1cc(NC(=O)CN2CCc3cncnc3C2)on1`, the Percent Effect in experiment [1] is 2.37%; in experiment [2], 5.67%.

For the molecule `Cc1cnn(CC2CCCCN2C(=O)c2cc(C(N)=O)cs2)c1` (stereo not given), the values for the Percent Effect in experiment [1] and in experiment [2] were -2.6% and 1.14%, respectively.

In the case of `CC(CNC(=O)c1cccnc1Oc1cccnc1)N(C)C` (stereo not given), the results for the Percent Effect in experiment [1] and in experiment [2] were -3.18% and -12.1%, respectively.

Regarding `CN(Cc1ccccc1)CC(O)Cn1cnc2c(cnn2C)c1=O` (stereo not given), the Percent Effect in experiment [1] is -0.522%; in experiment [2], -8.29%.

As for `CN1CCC(Oc2ccc(NC(=O)c3ccccc3Br)cc2)CC1`, the Percent Effect was -0.921% in experiment [1] and -69.6% in experiment [2].

With `O=C1NCCN1C1CCCN(Cc2coc(-c3ccc(F)cc3)n2)C1` (stereo not given), the figures for the Percent Effect in experiment [1] and in experiment [2] were -2.94% and -27.1%, respectively.

For `O=c1cc(Cn2cncn2)nc2n1CCCN(CC1CC1)C2`, the Percent Effect in experiment [1] was -4.96%; in experiment [2], -0.568%.

For the molecule `CN(Cc1nccn1CC(F)(F)F)C(=O)c1ccc(F)c(F)c1`, the results for the Percent Effect in experiment [1] and in experiment [2] were 2.69% and 0.723%, respectively.

For the molecule `Cc1nc(N2CCCC2)nc2c1CCN(C(=O)CC1CC1)CC2`, the Percent Effect in experiment [1] was -1.6%; in experiment [2] it was -20.8%.

With `O=C(c1ccco1)N1CCOCC2(CCN(C3CCOCC3)C2)C1` (stereo not given), the Percent Effect in experiment [1] was 8.62%; in experiment [2], -31.1%.

Consider `CCn1cnnc1CNC(=O)c1cc(Cl)ccc1O`, for which the results for the Percent Effect in experiment [1] and in experiment [2] were 3.77% and -19.6%, respectively.

Turning to `CC(C)(C)OC(=O)N1CCCc2ccc(NCc3ncc[nH]3)cc21`, the values for the Percent Effect in experiment [1] and in experiment [2] were 5.68% and -52.5%, respectively.

For the molecule `Cn1cc(CN2CCCN(C(=O)c3ccc4c(c3)COC4)CC2)cn1`, the Percent Effect in experiment [1] is -0.281%; in experiment [2], 30.1%.

As to `COc1ccc(F)cc1C(C(=O)O)N1CCSCC1` (stereo not given), the figures for the Percent Effect in experiment [1] and in experiment [2] were 4.05% and 9.21%, respectively.

In the case of `CC(=O)N1CCCC1c1cccc(Cc2ccc(F)cc2)n1` (stereo not given), the Percent Effect was -5.96% in experiment [1] and 5.81% in experiment [2].

As for `Cc1cc(C(=O)N2CCc3nnc(N)cc3C2)c(C)n1-c1cccnc1`, the Percent Effect in experiment [1] was 7.03%; in experiment [2], -28.4%.

For `CC(=O)NCC(=O)N1CCC2(CC1)CN(c1cccnc1)C(=O)CO2`, the Percent Effect in experiment [1] was 2.37%; in experiment [2] it was -4.09%.

For the molecule `COc1ccc(Oc2cncc(C3CCCN3C(C)=O)n2)cc1` (stereo not given), the Percent Effect was 0.194% in experiment [1] and -6.98% in experiment [2].

Take `Cc1cc(C(=O)N2CCCC(n3ccnc3C)C2)c(C)s1` (stereo not given): the Percent Effect in experiment [1] was -4.25%; in experiment [2] it was -6.7%.

`O=C1CC(c2cccc(O)c2)c2c(c(C(=O)O)cn2-c2ccccc2)N1` (stereo not given): the Percent Effect was 22.9% in experiment [1] and -12.9% in experiment [2].

As for `O=C1CC2(CCN(S(=O)(=O)C3CC3)C2)CN1c1cncnc1` (stereo not given), the Percent Effect in experiment [1] is 4.51%; in experiment [2] it was -33.9%.

In the case of `Cc1noc(CCCC(=O)NC(C)c2ccccn2)n1` (stereo not given), the Percent Effect was -1.28% in experiment [1] and 16% in experiment [2].

Regarding `CSCCC(CO)NC(=O)c1sc(-c2ccccc2Cl)nc1C` (stereo not given), the results for the Percent Effect in experiment [1] and in experiment [2] were -2.58% and -30.8%, respectively.

For `Cc1ccsc1C(=O)NCCCn1nc2ccccn2c1=O`, the values for the Percent Effect in experiment [1] and in experiment [2] were 1.69% and 16.8%, respectively.

Regarding `O=C(NC(Cc1ccsc1)c1nccs1)C1CCOCC1` (stereo not given), the Percent Effect in experiment [1] came out at 1.44%; in experiment [2], 15.3%.

`CC(NC(=O)NCCCN(C)C)c1ccc2c(c1)CCC(=O)N2` (stereo not given): the results for the Percent Effect in experiment [1] and in experiment [2] were -3.92% and 7.67%, respectively.

With `CCc1ncc2c(n1)CN(CC(=O)Nc1nnc(C)s1)CC2`, the Percent Effect was 4.25% in experiment [1] and -18.6% in experiment [2].

Take `COCCNS(=O)(=O)c1ccc2c(c1)CCN(C(=O)c1cncn1C)C2`: the Percent Effect in experiment [1] is 0.891%; in experiment [2] it was -23.1%.

On to `Nc1cc(CCC2CN(Cc3ccc(C(=O)O)cc3)CCO2)ccn1` (stereo not given), for which the Percent Effect in experiment [1] is 2.72%; in experiment [2] it was 55.2%.

`Cc1noc(CCCC(=O)NC(C)c2cn(-c3ccccc3)nn2)n1` (stereo not given): the Percent Effect in experiment [1] was -5.92%; in experiment [2] it was 0.819%.

Turning to `CCc1noc(C(C)N2CCN(Cc3nnc(C4CC4)o3)CC2)n1` (stereo not given), the figures for the Percent Effect in experiment [1] and in experiment [2] were -4.98% and 10.9%, respectively.

As to `Cc1noc(C)c1C(=O)N1C[C@H]2CCC[C@@]2(COc2ccccn2)C1`, the Percent Effect in experiment [1] came out at 4.65%; in experiment [2] it was 2.11%.

In the case of `Cc1nn(C)c(N(C)C)c1CNCc1ccccc1Cn1cncn1`, the results for the Percent Effect in experiment [1] and in experiment [2] were -4.47% and 10.9%, respectively.

Take `CC(c1nc(C2CC2)no1)N1CCN(Cc2cccc(C#N)c2)CC1` (stereo not given): the Percent Effect was -3.08% in experiment [1] and 9.24% in experiment [2].

Consider `CC(C)N1CCOCC2(CN(Cc3nccs3)CCO2)C1` (stereo not given), for which the Percent Effect was 2.14% in experiment [1] and -11.3% in experiment [2].

For the molecule `O=C([C@@H]1C[C@H]2[C@H](CCN2Cc2nccs2)O1)N1CCOCC1`, the figures for the Percent Effect in experiment [1] and in experiment [2] were 2.29% and -22.3%, respectively.

Regarding `CS(=O)(=O)N[C@@H]1CCO[C@]2(CCN(C(=O)C3=CCCC3)C2)C1`, the Percent Effect in experiment [1] is 3.41%; in experiment [2] it was -0.907%.

With `O=C(c1ccc(OCC2CC2)nc1)N1CCCC(n2ccnc2)C1` (stereo not given), the Percent Effect in experiment [1] was -9.61%; in experiment [2], -43.4%.

Regarding `Cc1ccc(C(CNCC2CC2)N2CCOCC2)s1` (stereo not given), the Percent Effect in experiment [1] is 3.84%; in experiment [2] it was -22.1%.

`COCC1CCCN(C(=O)c2cc(Cn3ccc4ccccc43)[nH]n2)C1` (stereo not given): the Percent Effect in experiment [1] is 9.18%; in experiment [2], -24.9%.

Turning to `CC(=O)N1[C@H](Cn2cncn2)C[C@@H]2CN(S(C)(=O)=O)CC[C@@H]21`, the Percent Effect in experiment [1] is 2.85%; in experiment [2], -36.4%.

Turning to `CCCc1noc(CN2CCCC2c2c(C)nn(C)c2OC)n1` (stereo not given), the Percent Effect was -5.33% in experiment [1] and 4.3% in experiment [2].

On to `Cc1ccc(CNC(=O)CN2CCN(CC(O)c3ccco3)CC2)cc1` (stereo not given), for which the figures for the Percent Effect in experiment [1] and in experiment [2] were -6.22% and -10.6%, respectively.

On to `CN1CCN(Cc2nc3ccccc3[nH]2)[C@H]2CS(=O)(=O)C[C@H]21`, for which the Percent Effect in experiment [1] is 8.03%; in experiment [2] it was -6.1%.

Take `CC(O)CN1CCN(C(=O)c2cc3ccccc3c(=O)[nH]2)CC1` (stereo not given): the figures for the Percent Effect in experiment [1] and in experiment [2] were 0.869% and -10.8%, respectively.

`Cc1ccc(CN(Cc2ccccn2)C2CC(C)(C)NC(C)(C)C2)s1`: the Percent Effect in experiment [1] was -5.4%; in experiment [2], 15.6%.

Consider `c1cnnc(NCC2CN(Cc3cccc4c3OCCO4)CCO2)c1` (stereo not given), for which the Percent Effect in experiment [1] was -1.18%; in experiment [2] it was -1.74%.

Regarding `Cc1cc(-c2nn(C)c(Cl)c2CN2CCOCC(O)C2)no1` (stereo not given), the Percent Effect in experiment [1] is -2.42%; in experiment [2], 16.3%.

As for `COc1ccc(CNC(=O)NC(C)Cn2cccn2)cc1O` (stereo not given), the Percent Effect in experiment [1] is -1.61%; in experiment [2] it was 17.6%.
